# Reference: paper PMC7862700, “An all-to-all approach to the identification of sequence-specific readers for epigenetic DNA modifications on cytosine”
# Columns and labels:
# Experiment in all cases: DAPPL (digital affinity profiling via proximity ligation, sequencing); 10 mM Tris-HCl pH 7.5, 50 mM NaCl, 1 mM DTT, 4% glycerol, room temperature, 30 min; GST-TFs on glutathione beads, 16-mer random dsDNA library, 0.1% formaldehyde crosslink after washing; high values mean tight binding
# [1] = target: T1, FLI1 (Homo sapiens, UniProt Q01543 1-452); settings: protein: recombinant; tags: N-terminal GST; dsDNA, one strand shown
# T1 sequence: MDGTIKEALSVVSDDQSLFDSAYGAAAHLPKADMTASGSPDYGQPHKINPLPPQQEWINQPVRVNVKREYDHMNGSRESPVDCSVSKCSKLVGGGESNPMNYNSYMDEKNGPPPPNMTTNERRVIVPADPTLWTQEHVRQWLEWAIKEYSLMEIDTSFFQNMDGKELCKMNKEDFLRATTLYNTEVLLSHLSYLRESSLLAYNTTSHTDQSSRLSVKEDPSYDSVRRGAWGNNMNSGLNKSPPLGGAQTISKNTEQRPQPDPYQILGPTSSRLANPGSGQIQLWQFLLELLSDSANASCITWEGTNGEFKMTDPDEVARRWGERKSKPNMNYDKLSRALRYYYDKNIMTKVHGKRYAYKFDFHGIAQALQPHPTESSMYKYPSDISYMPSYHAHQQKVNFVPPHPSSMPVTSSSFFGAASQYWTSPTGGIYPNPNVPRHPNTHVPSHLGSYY
# Method in brief: (§1)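 Each value of binding signal is a hexamer's read frequency for a factor divided by the same hexamer's frequency in the tag-only sample. Barcoded, bead-captured GST fusions of human transcription factors made in yeast were pooled with that sample and incubated with 200 nmole of a random double-stranded 16-mer DNA library in Tris/NaCl/DTT/glycerol buffer at room temperature for 30 min. Washing, 0.1% formaldehyde crosslinking, proximity ligation, PCR and Illumina NextSeq500 sequencing followed.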
# [2] = target: T2, ELK1 (Homo sapiens, UniProt P19419 1-428); settings: protein: recombinant; tags: N-terminal GST; dsDNA, one strand shown
# T2 sequence: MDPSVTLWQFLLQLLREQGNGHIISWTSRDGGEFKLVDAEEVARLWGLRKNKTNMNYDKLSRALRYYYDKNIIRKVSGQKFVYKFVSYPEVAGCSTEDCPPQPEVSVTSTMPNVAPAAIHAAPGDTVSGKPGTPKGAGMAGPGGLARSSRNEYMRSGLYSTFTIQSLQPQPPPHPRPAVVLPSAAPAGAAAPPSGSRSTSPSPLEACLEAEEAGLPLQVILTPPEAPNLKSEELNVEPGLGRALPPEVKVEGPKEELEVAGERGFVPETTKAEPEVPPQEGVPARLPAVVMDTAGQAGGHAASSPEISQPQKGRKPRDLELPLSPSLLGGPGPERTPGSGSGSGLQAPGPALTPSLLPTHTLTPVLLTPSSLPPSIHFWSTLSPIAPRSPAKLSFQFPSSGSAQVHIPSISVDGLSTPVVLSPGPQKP
# Method in brief: as §1
# [3] = target: T3, GABPA (Homo sapiens, UniProt Q06546 1-454); settings: protein: recombinant; tags: N-terminal GST; dsDNA, one strand shown
# T3 sequence: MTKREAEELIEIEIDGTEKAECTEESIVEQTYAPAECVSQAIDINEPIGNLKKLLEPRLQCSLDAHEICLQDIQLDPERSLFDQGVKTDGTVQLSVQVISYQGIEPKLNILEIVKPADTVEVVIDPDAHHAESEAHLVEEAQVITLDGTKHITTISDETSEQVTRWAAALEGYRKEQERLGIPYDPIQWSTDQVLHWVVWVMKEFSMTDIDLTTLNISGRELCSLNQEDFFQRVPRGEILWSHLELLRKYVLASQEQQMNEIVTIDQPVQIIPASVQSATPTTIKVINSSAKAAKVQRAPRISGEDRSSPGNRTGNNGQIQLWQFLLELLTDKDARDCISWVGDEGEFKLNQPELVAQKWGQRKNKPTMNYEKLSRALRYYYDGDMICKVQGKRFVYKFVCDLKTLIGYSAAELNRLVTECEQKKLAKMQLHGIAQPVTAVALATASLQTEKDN
# Method in brief: as §1
# [4] = target: T4, ERG (Homo sapiens, UniProt P11308 1-479); settings: protein: recombinant; tags: N-terminal GST; dsDNA, one strand shown
# T4 sequence: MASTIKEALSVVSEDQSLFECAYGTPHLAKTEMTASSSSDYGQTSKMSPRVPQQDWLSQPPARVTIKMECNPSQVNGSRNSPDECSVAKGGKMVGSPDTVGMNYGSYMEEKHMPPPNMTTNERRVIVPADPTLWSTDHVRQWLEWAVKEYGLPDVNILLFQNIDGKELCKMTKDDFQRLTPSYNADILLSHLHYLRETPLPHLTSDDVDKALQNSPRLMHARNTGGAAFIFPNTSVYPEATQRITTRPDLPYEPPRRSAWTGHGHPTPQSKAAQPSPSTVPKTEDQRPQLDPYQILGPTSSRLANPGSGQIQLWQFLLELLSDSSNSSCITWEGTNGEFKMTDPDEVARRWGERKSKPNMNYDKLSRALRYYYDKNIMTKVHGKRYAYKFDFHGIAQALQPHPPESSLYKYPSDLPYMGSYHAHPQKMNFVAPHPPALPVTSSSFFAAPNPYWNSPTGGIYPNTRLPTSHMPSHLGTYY
# Method in brief: as §1
# [5] = target: ELF1 (Homo sapiens, UniProt P32519 1-619); settings: protein: recombinant; tags: N-terminal GST; dsDNA, one strand shown
# Sequence of ELF1 (P32519 whole entry): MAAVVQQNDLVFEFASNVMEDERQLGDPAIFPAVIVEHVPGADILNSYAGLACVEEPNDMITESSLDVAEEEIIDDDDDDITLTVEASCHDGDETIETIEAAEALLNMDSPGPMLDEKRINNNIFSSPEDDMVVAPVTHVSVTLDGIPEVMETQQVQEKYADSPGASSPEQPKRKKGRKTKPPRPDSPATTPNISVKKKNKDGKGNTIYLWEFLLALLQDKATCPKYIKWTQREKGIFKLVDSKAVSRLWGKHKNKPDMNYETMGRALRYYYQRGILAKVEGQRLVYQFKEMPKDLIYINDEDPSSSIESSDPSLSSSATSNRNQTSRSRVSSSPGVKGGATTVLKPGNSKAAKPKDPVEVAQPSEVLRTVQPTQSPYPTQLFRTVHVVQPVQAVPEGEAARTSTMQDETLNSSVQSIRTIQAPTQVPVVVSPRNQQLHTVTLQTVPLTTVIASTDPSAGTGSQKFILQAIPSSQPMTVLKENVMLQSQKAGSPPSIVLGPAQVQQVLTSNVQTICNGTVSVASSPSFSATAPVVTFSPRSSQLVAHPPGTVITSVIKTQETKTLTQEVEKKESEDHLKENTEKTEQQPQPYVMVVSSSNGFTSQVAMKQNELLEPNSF
# Method in brief: as §1
# [6] = target: T5, EHF (Homo sapiens, UniProt Q9NZC4 1-300); settings: protein: recombinant; tags: N-terminal GST; dsDNA, one strand shown
# T5 sequence: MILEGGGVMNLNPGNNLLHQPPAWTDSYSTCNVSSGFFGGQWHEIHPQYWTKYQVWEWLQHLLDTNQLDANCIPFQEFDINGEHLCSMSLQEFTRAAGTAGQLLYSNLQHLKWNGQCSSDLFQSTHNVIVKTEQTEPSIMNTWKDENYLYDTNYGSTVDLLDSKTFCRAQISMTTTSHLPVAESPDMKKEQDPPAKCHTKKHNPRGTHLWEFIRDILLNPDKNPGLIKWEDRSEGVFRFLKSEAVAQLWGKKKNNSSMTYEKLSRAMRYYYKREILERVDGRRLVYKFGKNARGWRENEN
# Method in brief: as §1
# [7] = target: SPI1 (Homo sapiens, UniProt P17947 1-270); settings: protein: recombinant; tags: N-terminal GST; dsDNA, one strand shown
# Method in brief: as §1
# [8] = target: SPIB (Homo sapiens, UniProt Q01892 1-262); settings: protein: recombinant; tags: N-terminal GST; dsDNA, one strand shown
# Sequence of SPIB (Q01892 whole entry): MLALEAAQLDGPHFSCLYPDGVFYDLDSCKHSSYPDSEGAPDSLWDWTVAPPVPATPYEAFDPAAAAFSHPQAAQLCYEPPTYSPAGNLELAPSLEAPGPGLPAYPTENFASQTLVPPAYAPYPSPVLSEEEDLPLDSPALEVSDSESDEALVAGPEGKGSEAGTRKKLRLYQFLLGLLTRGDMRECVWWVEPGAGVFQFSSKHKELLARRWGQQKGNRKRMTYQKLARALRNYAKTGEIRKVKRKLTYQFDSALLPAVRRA
# Method in brief: as §1
# [9] = target: T6, ELK3 (Homo sapiens, UniProt P41970 1-407); settings: protein: recombinant; tags: N-terminal GST; dsDNA, one strand shown
# T6 sequence: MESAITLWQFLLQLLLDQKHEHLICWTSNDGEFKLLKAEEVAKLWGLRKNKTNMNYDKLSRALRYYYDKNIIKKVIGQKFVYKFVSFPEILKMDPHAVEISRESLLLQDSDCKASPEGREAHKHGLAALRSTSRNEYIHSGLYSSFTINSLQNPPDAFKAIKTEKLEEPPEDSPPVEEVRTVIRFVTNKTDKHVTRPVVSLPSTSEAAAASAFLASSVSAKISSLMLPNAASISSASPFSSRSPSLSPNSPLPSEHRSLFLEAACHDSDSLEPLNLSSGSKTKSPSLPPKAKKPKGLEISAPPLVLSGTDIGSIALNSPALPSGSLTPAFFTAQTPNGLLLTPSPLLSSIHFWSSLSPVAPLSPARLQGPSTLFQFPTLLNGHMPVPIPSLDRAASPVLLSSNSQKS
# Method in brief: as §1
# [10] = target: T7, FEV (Homo sapiens, UniProt Q99581 1-238); settings: protein: recombinant; tags: N-terminal GST; dsDNA, one strand shown
# T7 sequence: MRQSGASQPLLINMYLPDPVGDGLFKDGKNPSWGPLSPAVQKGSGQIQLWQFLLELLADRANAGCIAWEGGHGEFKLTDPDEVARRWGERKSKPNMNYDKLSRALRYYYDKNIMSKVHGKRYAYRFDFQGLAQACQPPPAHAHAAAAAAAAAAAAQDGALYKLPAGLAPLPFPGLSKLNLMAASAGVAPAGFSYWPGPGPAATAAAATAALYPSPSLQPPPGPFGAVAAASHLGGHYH
# Method in brief: as §1
# [11] = target: ETV5 (Homo sapiens, UniProt P41161 1-510); settings: protein: recombinant; tags: N-terminal GST; dsDNA, one strand shown
# Sequence of ETV5 (P41161 whole entry): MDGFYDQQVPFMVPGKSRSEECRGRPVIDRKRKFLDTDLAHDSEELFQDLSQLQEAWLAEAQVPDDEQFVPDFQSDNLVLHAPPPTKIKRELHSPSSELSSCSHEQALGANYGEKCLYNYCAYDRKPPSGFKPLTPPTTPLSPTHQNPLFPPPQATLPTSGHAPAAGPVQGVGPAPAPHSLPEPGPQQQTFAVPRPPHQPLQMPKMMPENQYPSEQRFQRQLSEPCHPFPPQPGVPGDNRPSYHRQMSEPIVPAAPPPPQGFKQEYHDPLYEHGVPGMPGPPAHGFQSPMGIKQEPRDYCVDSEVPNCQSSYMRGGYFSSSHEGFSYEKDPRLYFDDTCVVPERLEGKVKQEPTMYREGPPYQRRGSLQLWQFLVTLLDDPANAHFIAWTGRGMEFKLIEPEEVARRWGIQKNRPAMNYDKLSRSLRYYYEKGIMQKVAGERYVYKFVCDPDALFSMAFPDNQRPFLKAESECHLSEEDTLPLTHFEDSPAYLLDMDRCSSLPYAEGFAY
# Method in brief: as §1
# [12] = target: HSF1 (Homo sapiens, UniProt Q00613 1-529); settings: protein: recombinant; tags: N-terminal GST; chain copies: 3; dsDNA, one strand shown
# Sequence of HSF1 (Q00613 whole entry): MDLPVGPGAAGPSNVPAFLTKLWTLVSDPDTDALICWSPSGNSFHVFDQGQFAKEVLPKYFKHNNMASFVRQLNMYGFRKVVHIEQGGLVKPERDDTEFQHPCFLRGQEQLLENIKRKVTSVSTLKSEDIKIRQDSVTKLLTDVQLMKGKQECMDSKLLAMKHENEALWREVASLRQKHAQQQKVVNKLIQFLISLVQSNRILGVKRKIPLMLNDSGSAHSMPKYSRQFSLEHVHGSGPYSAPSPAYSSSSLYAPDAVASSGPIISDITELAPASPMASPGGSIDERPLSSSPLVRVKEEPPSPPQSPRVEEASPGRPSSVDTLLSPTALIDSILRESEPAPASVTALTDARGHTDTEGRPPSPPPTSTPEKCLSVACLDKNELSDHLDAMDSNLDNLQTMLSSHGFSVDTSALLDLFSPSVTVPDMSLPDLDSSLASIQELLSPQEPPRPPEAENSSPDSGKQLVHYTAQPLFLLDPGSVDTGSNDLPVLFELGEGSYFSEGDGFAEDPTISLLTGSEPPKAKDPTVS
# Method in brief: as §1
# [13] = target: T8, SPIC (Homo sapiens, UniProt Q8N5J4 1-248); settings: protein: recombinant; tags: N-terminal GST; dsDNA, one strand shown
# T8 sequence: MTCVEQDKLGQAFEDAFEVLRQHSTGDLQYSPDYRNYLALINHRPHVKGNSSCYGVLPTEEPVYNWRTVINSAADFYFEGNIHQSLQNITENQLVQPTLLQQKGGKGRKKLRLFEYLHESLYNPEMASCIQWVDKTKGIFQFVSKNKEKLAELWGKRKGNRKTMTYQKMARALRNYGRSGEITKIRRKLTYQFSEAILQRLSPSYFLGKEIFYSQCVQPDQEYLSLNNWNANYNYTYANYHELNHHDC
# Method in brief: as §1
# [14] = target: ELF4 (Homo sapiens, UniProt Q99607 1-663); settings: protein: recombinant; tags: N-terminal GST; dsDNA, one strand shown
# Sequence of ELF4 (Q99607 whole entry): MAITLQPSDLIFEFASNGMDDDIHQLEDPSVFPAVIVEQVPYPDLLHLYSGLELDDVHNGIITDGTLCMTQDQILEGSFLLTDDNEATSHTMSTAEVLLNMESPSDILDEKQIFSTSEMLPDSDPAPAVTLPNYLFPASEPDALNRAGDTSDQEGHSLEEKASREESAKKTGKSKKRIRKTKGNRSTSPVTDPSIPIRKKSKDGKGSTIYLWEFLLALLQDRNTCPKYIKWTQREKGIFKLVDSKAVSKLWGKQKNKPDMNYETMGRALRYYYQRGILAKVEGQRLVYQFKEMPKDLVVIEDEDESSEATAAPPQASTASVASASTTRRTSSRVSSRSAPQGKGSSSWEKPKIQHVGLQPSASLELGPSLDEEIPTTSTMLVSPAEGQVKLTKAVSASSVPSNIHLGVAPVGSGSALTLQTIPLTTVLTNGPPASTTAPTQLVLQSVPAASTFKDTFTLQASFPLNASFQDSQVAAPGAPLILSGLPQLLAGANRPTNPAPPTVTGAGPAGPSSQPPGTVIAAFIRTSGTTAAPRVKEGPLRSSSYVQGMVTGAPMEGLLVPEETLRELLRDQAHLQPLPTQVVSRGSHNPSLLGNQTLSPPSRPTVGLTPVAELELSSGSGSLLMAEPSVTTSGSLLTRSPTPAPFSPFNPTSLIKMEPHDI
# Method in brief: as §1
# [15] = target: T9, ELK4 (Homo sapiens, UniProt P28324-2 1-405); settings: protein: recombinant; tags: N-terminal GST; dsDNA, one strand shown
# T9 sequence: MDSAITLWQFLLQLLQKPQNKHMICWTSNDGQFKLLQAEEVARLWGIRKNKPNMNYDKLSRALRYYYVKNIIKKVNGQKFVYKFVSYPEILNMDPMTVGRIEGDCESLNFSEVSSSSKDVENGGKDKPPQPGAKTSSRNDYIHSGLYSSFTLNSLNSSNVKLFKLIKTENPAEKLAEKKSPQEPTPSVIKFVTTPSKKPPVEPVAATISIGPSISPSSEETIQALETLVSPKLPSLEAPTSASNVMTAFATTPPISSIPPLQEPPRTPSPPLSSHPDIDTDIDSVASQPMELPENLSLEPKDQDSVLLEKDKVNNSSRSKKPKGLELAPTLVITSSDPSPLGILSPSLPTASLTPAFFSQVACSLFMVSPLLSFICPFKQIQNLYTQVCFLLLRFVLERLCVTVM
# Method in brief: as §1
# [16] = target: T10, ETV2 (Homo sapiens, UniProt O00321 1-342); settings: protein: recombinant; tags: N-terminal GST; dsDNA, one strand shown
# T10 sequence: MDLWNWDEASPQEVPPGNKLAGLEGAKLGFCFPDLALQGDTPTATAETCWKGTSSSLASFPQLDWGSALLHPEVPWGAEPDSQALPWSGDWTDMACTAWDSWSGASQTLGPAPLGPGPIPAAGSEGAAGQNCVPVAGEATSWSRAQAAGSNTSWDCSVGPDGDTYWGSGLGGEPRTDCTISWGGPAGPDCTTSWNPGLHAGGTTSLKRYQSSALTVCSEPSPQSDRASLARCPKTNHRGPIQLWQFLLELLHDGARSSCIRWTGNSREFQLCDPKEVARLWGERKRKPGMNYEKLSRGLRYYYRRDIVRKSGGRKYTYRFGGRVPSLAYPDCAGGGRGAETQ
# Method in brief: as §1
# [17] = target: T11, ELF3 (Homo sapiens, UniProt P78545 1-371); settings: protein: recombinant; tags: N-terminal GST; dsDNA, one strand shown
# T11 sequence: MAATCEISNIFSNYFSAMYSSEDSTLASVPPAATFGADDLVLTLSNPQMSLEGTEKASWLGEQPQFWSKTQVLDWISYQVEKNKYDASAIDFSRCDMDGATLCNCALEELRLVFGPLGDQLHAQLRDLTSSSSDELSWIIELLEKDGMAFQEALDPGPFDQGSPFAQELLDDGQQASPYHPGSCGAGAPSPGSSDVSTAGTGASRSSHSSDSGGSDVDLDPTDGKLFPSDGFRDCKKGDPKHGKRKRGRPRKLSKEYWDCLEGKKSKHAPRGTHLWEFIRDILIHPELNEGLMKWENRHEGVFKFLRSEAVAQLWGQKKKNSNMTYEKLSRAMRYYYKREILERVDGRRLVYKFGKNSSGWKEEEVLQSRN
# Method in brief: as §1
# [18] = target: CRX (Homo sapiens, UniProt O43186 1-299); settings: protein: recombinant; tags: N-terminal GST; dsDNA, one strand shown
# Sequence of CRX (O43186 whole entry): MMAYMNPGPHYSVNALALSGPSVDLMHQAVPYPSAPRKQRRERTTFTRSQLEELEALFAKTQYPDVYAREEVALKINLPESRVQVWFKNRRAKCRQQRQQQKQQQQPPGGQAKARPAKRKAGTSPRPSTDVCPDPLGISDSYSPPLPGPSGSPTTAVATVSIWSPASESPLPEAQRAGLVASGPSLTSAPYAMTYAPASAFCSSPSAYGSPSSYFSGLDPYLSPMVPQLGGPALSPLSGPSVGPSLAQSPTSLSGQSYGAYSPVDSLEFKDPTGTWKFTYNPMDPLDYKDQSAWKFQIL
# Method in brief: as §1
# [19] = target: ETV1 (Homo sapiens, UniProt P50549 1-477); settings: protein: recombinant; tags: N-terminal GST; dsDNA, one strand shown
# Sequence of ETV1 (P50549 whole entry): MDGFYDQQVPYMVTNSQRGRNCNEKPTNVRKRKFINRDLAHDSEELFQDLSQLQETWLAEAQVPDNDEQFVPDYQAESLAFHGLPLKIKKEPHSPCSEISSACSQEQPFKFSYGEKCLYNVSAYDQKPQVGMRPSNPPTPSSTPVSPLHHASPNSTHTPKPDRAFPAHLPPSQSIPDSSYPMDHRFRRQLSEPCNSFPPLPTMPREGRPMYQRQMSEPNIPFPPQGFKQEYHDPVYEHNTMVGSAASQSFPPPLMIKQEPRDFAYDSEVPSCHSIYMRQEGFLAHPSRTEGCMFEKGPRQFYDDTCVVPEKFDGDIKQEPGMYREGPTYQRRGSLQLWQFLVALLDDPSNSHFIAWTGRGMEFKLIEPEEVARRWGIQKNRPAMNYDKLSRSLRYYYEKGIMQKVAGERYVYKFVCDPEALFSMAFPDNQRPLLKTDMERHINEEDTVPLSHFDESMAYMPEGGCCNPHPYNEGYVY
# Method in brief: as §1
sequence,measurement,setting,value
AAAATG,binding signal,[1],"1.17 fold enrichment (6-mer frequency, TF over GST control)"
same,binding signal,[2],"1.15 fold enrichment (6-mer frequency, TF over GST control)"
same,binding signal,[3],"1.16 fold enrichment (6-mer frequency, TF over GST control)"
same,binding signal,[4],"1.2 fold enrichment (6-mer frequency, TF over GST control)"
same,binding signal,[5],"1.15 fold enrichment (6-mer frequency, TF over GST control)"
same,binding signal,[6],"1.21 fold enrichment (6-mer frequency, TF over GST control)"
same,binding signal,[7],"1.37 fold enrichment (6-mer frequency, TF over GST control)"
same,binding signal,[8],"1.26 fold enrichment (6-mer frequency, TF over GST control)"
same,binding signal,[9],"1.18 fold enrichment (6-mer frequency, TF over GST control)"
same,binding signal,[10],"1.16 fold enrichment (6-mer frequency, TF over GST control)"
same,binding signal,[11],"1.23 fold enrichment (6-mer frequency, TF over GST control)"
same,binding signal,[12],"1.15 fold enrichment (6-mer frequency, TF over GST control)"
same,binding signal,[13],"1.32 fold enrichment (6-mer frequency, TF over GST control)"
same,binding signal,[14],"1.26 fold enrichment (6-mer frequency, TF over GST control)"
same,binding signal,[15],"1.27 fold enrichment (6-mer frequency, TF over GST control)"
same,binding signal,[16],"1.31 fold enrichment (6-mer frequency, TF over GST control)"
same,binding signal,[17],"1.32 fold enrichment (6-mer frequency, TF over GST control)"
same,binding signal,[18],"1.1 fold enrichment (6-mer frequency, TF over GST control)"
same,binding signal,[19],"1.2 fold enrichment (6-mer frequency, TF over GST control)"
